Screening results as filed in PubChem.
Sampled rows, rich in hits. Any-hit rate of the full collection: about 17%.
TGFb SMAD3 inh = blocks TGF-b signaling; HepG2 CAGA-GFP TGF-b/SMAD3 reporter, GFP fluorescence, 18 h; TGF-beta stimulated, 500 pg/mL final; Potency, µM (highest dose often 46.1 µM), for the others: at the top dose activity, negative = inhibition, actives largely listed as inhibitors; 1.2% of 410,000 active; AID 588855; note: % is set by controls: 0 for no effect and ±100 for the full control effect; nearly all actives have a fitted effect of over 65% in size
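First, reporter cells (HEPG2 CAGA-GFP) rested 2 h at 37 degrees C. Next, compounds were pinned in and TGF-beta added to 500 pg/mL final. After 18 h, GFP was imaged per cell and summed per well.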
HepG2 tox = counter-screen for TGF-b inhibitors: cytotoxicity in HepG2 cells | HepG2 CAGA-GFP viability, ATP luminescence, 18 h | Potency, µM (series often up to 46.1 µM), inactives show top-dose activity change, negative = cytotoxicity, hits mostly cytotoxic | 0.76% of 410,000 active
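HepG2 CAGA-GFP cells (1000/well, DMEM with 1% FBS) received compound, then TGF-beta at 500 pg/mL final, and were incubated 18 hours at 37 degrees C. Viability was read by CellTiter-Glo luminescence. Media-only wells were set as complete cell-killing and DMSO as no toxicity.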
HT1080-NT tox = kills 2HG-producing HT-1080-NT fibrosarcoma cells; HT-1080-NT fibrosarcoma viability, CellTiter-Glo ATP luminescence, 48 h; Potency, µM (series often up to 46.1 µM), inactives show at the highest dose activity, negative = less viability, hits mostly cytotoxic; 1.6% of 360,000 active; AID 686970;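 note: NT is the 2HG producing partner of a matched IDH1 knockdown line; 0% = DMSO-treated cells and -100% = media-only wells without cells; nearly all actives have a fitted effect of over 55% in size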
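A 48-hour cytotoxicity screen used HT-1080-NT cells plated 2 hours before compound delivery. ATP-based CellTiter-Glo luminescence measured viability, normalized to DMSO and no-cell controls.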
DT40 TDP1 no CPT = qHTS for Inhibitors of human tyrosyl-DNA phosphodiesterase 1 (TDP1): qHTS in cells in absence of CPT. DT40 Tdp1-/- hTDP1 cells, no CPT, ATP luminescence, 48 h. Potency, µM (titrated, usually from 46.2 µM), for inactives: top-dose activity change, negative = growth inhibition, usual class: inhibitors. 15% of 420,000 active. AID 686978, 2013; note: % is set by controls: 0 for no effect and ±100 for the full control effect; nearly all actives have a fitted effect of over 55% in size
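Camptothecin absent (DMSO only). Human TDP1-complemented DT40 knockout cells, 400 cells/well, 37 °C for minimum 48 hr; ATP measured via CellTiter-Glo, 30 min dark incubation, luminescence.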
HT1080 IDH1KD tx = toxicity to HT-1080 IDH1 knockdown cells (counter line); AID 686971; Potency, µM (doses to about 46.1 µM), inactives show at the top dose activity, negative = toxicity, most hits filed as cytotoxic; HT-1080 IDH1 knockdown viability, ATP luminescence, 48 h; 2% of 360,000 active;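 note: 0% = DMSO wells and -100% = cell-free medium wells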
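Luminescent ATP read-out (CellTiter-Glo, 10 min at room temperature) after 48 h compound exposure at 37 °C gave viability of IDH1-knockdown HT-1080 cells. Activity was normalised to DMSO and cell-free wells, then fitted as concentration-response curves.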
DT40 TDP1 CPT = growth inhibition of DT40 Tdp1-/-;hTDP1 cells with camptothecin (screen for TDP1 inhibitors). chicken DT40 Tdp1-/-;hTDP1 cells + 20 nM CPT, ATP luminescence, 48 h. 12% of 420,000 active. AID 686979. Potency, µM (titrated, usually from 46.2 µM), inactives show at the highest dose activity change, negative = growth inhibition, hits mostly inhibitors; note: % is set by controls: 0 for no effect and ±100 for the full control effect; nearly all actives have a fitted effect of over 55% in size
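Chicken DT40 Tdp1-/- cells complemented with human TDP1, 400 cells/well, exposed to compounds plus 20 nM camptothecin for at least 48 h at 37 C; viability read as ATP content by CellTiter-Glo luminescence.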
Active calls of the source: *; ? = inconclusive; · = no result given; [ ] = another dose, or the depositor's remark. Calls come from the whole dose curve; as a rule, active = well fitted curve in the direction sought with a large enough effect; inconclusive = small, poorly fitted or top-dose-only effect, or another doubt; inactive = no such curve, though single readings can be large; an effect the other way counts as inactive or inconclusive. Potency is the fitted concentration of half-maximal effect.

SMILES | TGFb SMAD3 inh | HepG2 tox | HT1080-NT tox | DT40 TDP1 no CPT | HT1080 IDH1KD tx | DT40 TDP1 CPT
CCc1c(C(=O)NC2CCCc3ccccc32)[nH]c(C)c1C(C)=O (stereo not drawn) | -14.2% | -48.5% | ? | 14.6µM* | -18.6% | ?
O=C(Nc1ccccc1C(=O)N1CCCC1)c1ccc(Cl)cc1Cl | -21.7% | -22.0% | -1.2% | -21.4% | 2.6% | 6.0%
COc1ccc(OC)c(/C=C/C(=O)N(C)CC(=O)Nc2ccc(C)cc2)c1 | 17.4% | -0.4% | 6.7% | 10.3µM* | -2.4% | 6.51µM*
COc1cc(CNc2ccc(C)c(C)c2)cc(OC)c1OC | ? | -17.6% | 5.01µM* | 1.3µM* | 3.98µM* | 2.06µM*
O=C(NCC(c1ccc2c(c1)OCO2)N1CCOCC1)C(=O)Nc1ccc(Cl)cc1 (stereo not drawn) | 0.0% | -20.6% | · | -28.7% | · | ?
CCOC(=O)c1c(S(=O)(=O)N2CCCC(C(=O)Nc3cccc(Cl)c3)C2)c(C)n(C)c1C (stereo not drawn) | ? | -25.9% | · | ? | · | 9.2µM*
CCC(O)C1CCN(C(=O)c2ccc(OC3CCN(Cc4ccccn4)CC3)cc2)CC1 (stereo not drawn) | -14.3% | -1.4% | -4.4% | 20.0% | 6.1% | -11.4%
Clc1ccc2nc(-c3ccc(Br)o3)c(Nc3ccc4c(c3)OCCO4)n2c1 | -6.4% | -26.4% | · | ? | · | 20.6µM*
C/C(=N\NC(=O)c1ccncc1)c1cccc(NC(=O)c2ccc(C(C)(C)C)cc2)c1 | -4.5% | -1.3% | ? | 16.4µM* | ? | 16.4µM*
Nc1nc(C(=O)N2CCOCC2)nn1S(=O)(=O)c1ccc(Cl)cc1 | -6.9% | -23.4% | 11.6% | ? | 6.3% | ?
COCCNC(=O)c1ccc2c(c1)NC(=O)C(CS(=O)(=O)Cc1ccc(F)cc1Cl)N2 (stereo not drawn) | -1.9% | -2.0% | · | -12.5% | · | -11.9%
CCOC(=O)Cn1cc(C#N)c2ccccc21 | ? | 7.1% | -16.4% | -3.0% | -13.5% | -0.5%
Cc1cc(OC(C)C(=O)NCCc2c[nH]c3ccccc23)c2c(C)cc(=O)oc2c1 (stereo not drawn) | 1.1% | -29.7% | -4.8% | ? | -1.0% | 16.4µM*
CCOC(=O)C1=C(C)NC2=C(C(=O)OC2)C1c1ccccc1 (stereo not drawn) | -24.7% | -16.6% | ? | ? | 20.6µM* | ?
O=C1CCCCc2sc(Br)c([N+](=O)[O-])c2N1 | -25.9% | 0.9% | ? | 11.6µM* | ? | 11.6µM*
COc1ccc(C(=O)Nc2nc3ccccc3s2)c(OC)c1 | 12.0% | 17.8µM* | 20.6µM* | 20.6µM* | 20.6µM* | ?
CCOC(=O)C1(Cc2ccccc2)CCCN(Cc2cccc(C(C)=O)c2)C1 (stereo not drawn) | -12.9% | -20.5% | 0.1% | 16.4µM* | 6.6% | ?
O=C(Nc1ccccc1)OCCc1ccccn1 | -2.8% | 1.6% | 16.6% | -3.6% | 17.4% | -0.7%
Oc1ccccc1CN1CCCC(N2CCc3ccccc3C2)C1 (stereo not drawn) | 12.6% | -14.0% | -15.8% | ? | -18.9% | -24.6%
COc1cc2c(=O)c(C(=O)c3ccc(C)c(C)c3)cn(Cc3ccccc3)c2cc1OC | 1.7% | -21.8% | · | ? | · | 14.6µM*
CC(=O)Nc1cc(C(=O)NCc2ccc(C)cc2)ccc1Sc1ccc(C)cc1 | 0.0% | -16.8% | · | 23.1µM* | · | 16.4µM*
CC(=O)c1c(C)[nH]c(C(=O)Nc2cccc(S(=O)(=O)N3CCCC3)c2)c1C | 20.8% | -17.8% | 3.3% | ? | 0.1% | ?
COc1ccc(C(=O)CC(=O)C(=O)Nc2ccccc2)cc1 | 10.1% | 16.7% | -0.1% | -26.7% | -1.2% | ?
Cc1cc(C)c(C)c(OCCCn2ccnc2)c1 | -6.0% | -25.0% | -0.1% | ? | -21.6% | -23.0%
O=C(CSc1ccccc1C(=O)NCc1ccccc1)NC12CC3CC(CC(C3)C1)C2 | ? | -6.7% | -9.0% | 29.1µM* | -2.1% | ?
SMILES | TGFb SMAD3 inh | HepG2 tox | HT1080-NT tox | DT40 TDP1 no CPT | HT1080 IDH1KD tx | DT40 TDP1 CPT
CCOC(=O)c1cc(C(=O)OCC)c2ccccn2c1=O | 2.4% | 3.5% | 2.3% | 18.4µM* | 13.2% | ?
CCCCCCCOc1ccc(CC(=O)NO)cc1 | 15.5% | 4.3% | · | 10µM* | · | 10µM*
CC(C)(C(=O)N1CCC1(C)C(=O)NS(=O)(=O)c1cccc(Cl)c1)c1ccccc1 (stereo not drawn) | -7.5% | -10.7% | -0.8% | -6.4% | 0.4% | -3.1%
Cc1ccccc1N1CCN(S(=O)(=O)Cc2ccccc2)CC1 | 2.8% | -20.2% | 7.7% | 6.9% | -6.9% | 8.7%
CCOc1ccc(NS(=O)(=O)c2cccc(C(=O)N3CCN(C/C=C/c4ccccc4)CC3)c2)cc1 | ? | -32.1% | 6.3% | 16.4µM* | 0.3% | ?
Cc1noc(C)c1NC(=O)N(C)C[C@H]1Oc2ccc(NS(=O)(=O)c3cccs3)cc2C(=O)N([C@H](C)CO)C[C@@H]1C | ? | -4.0% | 16.5% | 2.1% | -8.8% | -3.7%
Cc1ccc(S(=O)(=O)n2nc(OC(=O)c3c(-c4ccccc4Cl)noc3C)cc2N)cc1 | 0.0% | -87.4% | -7.1% | 14.6µM* | ? | 18.4µM*
COc1ccc(C2CC(c3ccccc3)=NN2C(=O)CCC(=O)O)cc1 (stereo not drawn) | -2.3% | -2.8% | 18.4% | -18.0% | 9.9% | 7.6%
CC1=C(C(=O)Nc2ccc(F)cc2)C(c2ccc(C)o2)C2=C(CC(C)(C)CC2=O)N1 (stereo not drawn) | -15.4% | 4.0% | 0.5% | -11.6% | 1.8% | -17.3%
O=C(Cc1ccccc1)NCc1ccc(-n2cccc2)cc1 | ? | -13.0% | 5.17µM* | 3.66µM* | 5.8µM* | 3.26µM*
O=C(Nc1ccc(Cl)cc1)C1Cc2c(-c3cccc(F)c3)ccnc2O1 (stereo not drawn) | ? | -42.3% | ? | 18.4µM* | ? | ?
[O-][n+]1c(/C=C/c2ccccc2)ccc2ccccc21 | ? | -27.3% | -14.6% | 16.4µM* | -17.1% | 20.6µM*
Cc1c(C(=O)NCC2(N3CCOCC3)CCCCC2)cnn1-c1nccc(-c2ccccc2F)n1 | · | · | · | ? | · | -7.8%[9.04 µM]
O=C(CCNS(=O)(=O)c1cccc2nonc12)NCc1cccs1 | 5.5% | -11.5% | -0.2% | -23.0% | 0.4% | -13.7%
